Reference: ChEMBL document CHEMBL3433997, “St. Jude Leishmania screening dataset” (2016)

Biological target: Solute carrier family 2, facilitated glucose transporter member 1 (Homo sapiens) (UniProt P11166)
Test: ST_JUDE_LEISH: Cytotoxicity at 2uM final concentration against transgenic Leishmania Mexicana promastigotes LmGLUT1 that are glucose transport deficient and complemented with the human glucose transporter GLUT1. Activity is measured by DNA content using SYBR green in vitro
Format: functional

Chain of Solute carrier family 2, facilitated glucose transporter member 1 (Homo sapiens) (P11166 whole entry): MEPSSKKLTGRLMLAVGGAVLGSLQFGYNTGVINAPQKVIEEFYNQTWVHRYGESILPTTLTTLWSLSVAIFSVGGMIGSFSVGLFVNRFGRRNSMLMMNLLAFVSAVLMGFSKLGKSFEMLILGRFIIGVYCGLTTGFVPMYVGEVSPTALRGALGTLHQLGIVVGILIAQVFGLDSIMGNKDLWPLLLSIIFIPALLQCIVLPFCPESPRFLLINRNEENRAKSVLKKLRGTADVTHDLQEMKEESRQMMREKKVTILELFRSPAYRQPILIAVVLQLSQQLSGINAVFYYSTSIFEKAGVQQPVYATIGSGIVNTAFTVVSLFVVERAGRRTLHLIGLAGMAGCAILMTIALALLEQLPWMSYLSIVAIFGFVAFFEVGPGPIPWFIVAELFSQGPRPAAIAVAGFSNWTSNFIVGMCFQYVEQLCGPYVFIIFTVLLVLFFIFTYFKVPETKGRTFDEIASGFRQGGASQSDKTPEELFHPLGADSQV

SMILES	inhibition
CCc1ccc(-n2c(NC(=O)c3ccccc3)nc3ccc(S(=O)(=O)NC(C)C(C)C)cc32)cc1 (stereo not given)	-1.74%
COc1ccccc1CNc1ccnc(N2CC(Oc3ccc(F)cc3)C2)n1	-2.09%
Cc1c(O)cccc1Nc1ccnc2ccc(C(F)(F)F)cc12	-0.14%
O=C(Cc1c[nH]cn1)Nc1ccc(-c2cccc(-c3nc4cc(F)ccc4[nH]3)c2)cc1	1.49%
O=C(/C=C/c1ccc(Cl)c(Cl)c1)NCCCCCCN1CCCN(C(=O)Nc2ccc(F)c(F)c2)CC1	0.72%
Nc1ccc2[nH]cc(C3CCN(CC4CCC(NC(=O)/C=C/c5ccccc5Cl)CC4)CC3)c2n1 (stereo not given)	3.23%
O=C(NCc1ccc(F)cc1)Nc1ccc(-c2cccc(-c3nc4cc(F)ccc4[nH]3)c2)cc1	7.44%
O=C(NCCc1ccccc1F)c1ccc(N2CCN(c3ccncc3)CC2)cn1	10.3%
N#Cc1ccc2c(c1)CCN(CCC1CCC(NC(=O)/C=C/c3ccc(Cl)c(Cl)c3)CC1)CC2 (stereo not given)	9.87%
O=C(N[C@@H](CC1CCCCC1)C(=O)NCCN1CCCCC1)c1ccc(O)c(-c2ccc(Cl)c(Cl)c2)c1	0.75%
O=C(Nc1ccc(-c2ccccc2)cc1)Nc1ccc2c(c1)CCNCC2	-2.5%
COc1cccc2c(NN=Cc3ccccc3F)ccnc12	7.43%
CCOC(=O)c1ccc(OCc2ccc(-c3ccccc3)cc2)cc1	-0.38%
O=C(Nc1ccccc1)N1CCC(CN2CCOC(c3ccccc3)(c3ccccc3)C2)CC1	7.91%
CC1CNC(c2cccc(NC(=O)Nc3cccc(C4=NC(C)CN4)c3)c2)=N1 (stereo not given)	6.32%
COc1cc(CS(C)(=O)=O)ccc1Nc1nccc(-c2c(-c3cccc(NC(=O)c4c(F)cccc4F)c3)nn3ccccc23)n1	13.5%
CCOC(=O)NCC(=O)Nc1cccc(-c2cccc(-c3nc4cccc(C)c4[nH]3)c2)c1	1.11%
Cc1ccc2c(OCCN3CCC(Cc4cc5c(cc4F)OCC(=O)N5)CC3)cc(F)cc2n1	5.35%
N#Cc1ccc(C(=O)Nc2ccc(Cl)c(N3CCN(CCc4ccccc4)CC3)c2)cc1	8.77%
COc1ccc2[nH]c(-c3ccccc3)cc(=NN=Cc3ccncc3)c2c1	3.48%

SMILES	inhibition
Cc1c(Cc2ccccc2Cl)cnc2nc(N)nc(N)c12	18.9%
CC(C)NCc1ccc(-c2ccc(-c3nc4cc(C(F)(F)F)ccc4[nH]3)s2)cc1	19.5%
CCCn1c(=N)c(C(=O)NCCc2ccccc2)cc2c(=O)n3cccc(C)c3nc21	5.16%
COc1ccc(-c2ccc3c(-c4cccc(S(C)(=O)=O)c4)cnc(N)c3c2)cc1	0.83%
CCOC(=O)c1cnc2c(OC)cc(OC)c(Cl)c2c1Nc1cccc(C)c1	9.4%
Cn1cc(C2CCN(CCCCNC(=O)c3ccc(C(=O)Nc4ccc(C#N)cc4)cc3)CC2)c2ccccc21	9%
CCOC(=O)c1ccc(NC(=O)Nc2ccc(-c3cccc(-c4nc5ccccc5[nH]4)c3)cc2)cc1	6.03%
CNCc1ccc(-c2ccc3ccnc(N)c3c2)cc1	2.47%
Cn1nccc1C(=O)NCCNCc1ccc(-c2ccc(-c3nc4cc(C(F)(F)F)ccc4[nH]3)cc2)cc1	6.01%
O=C(CC1SC(N2N=C(c3cccs3)CC2c2ccccc2)=NC1=O)Nc1ccccc1F (stereo not given)	14.2%
O=C(NCCCN(Cc1ccc(F)cc1)c1ccccn1)C(c1cc2ccccc2o1)N1CCN(C(c2ccccc2)c2ccccc2)CC1 (stereo not given)	3.35%
CO/C(=C\C=C\c1cc2cc(Cl)c(Cl)cc2[nH]1)C(=O)NCCCNC12CC3CC(CC(C3)C1)C2	3.15%
CS(=O)(=O)c1ccc(CNCc2cccc(-c3cccc(-c4nc5ccccc5[nH]4)c3)c2)cc1	2.3%
CCNc1cc(C(=O)N[C@@H](Cc2ccoc2)[C@H](O)CNC(C)CCCC(C)C)cc(N2CCCCS2(=O)=O)c1 (stereo not given in full)	1.42%
CS(=O)(=O)c1ccc(CCNCc2ccc(-c3cccc(-c4nc5ccccc5[nH]4)c3)cc2)cc1	1.41%
Cc1ccc(NC(=O)c2ccc(N3CCN(c4ccncc4)CC3)cc2)cc1F	68%
CCn1c(-c2nonc2N)nc2c(C#CC(C)(C)O)ncc(OCCNCCc3ccc(OC)cc3)c21	5.15%
Cc1cccc2nc(-c3ccc(-c4ccc(CNCCc5ccncc5)cc4)cc3)[nH]c12	13.2%
O=C(N1CCN(c2cccc(C(F)(F)F)c2)CC1)C(Cl)(Cl)Cl	0.96%
Cc1cccc(Nc2nc(N[C@@H]3CCCNC3)nc3cc[nH]c(=O)c23)c1	92.3%

Biological target: Hexose transporter 1 (Plasmodium falciparum) (UniProt O97467)
Test: ST_JUDE_LEISH: Cytotoxicity at 2uM final concentration against transgenic Leishmania Mexicana promastigotes LmPfHT that are glucose transport deficient and complemented with the Plasmodium falciparum hexose transporter. Activity is measured by DNA content using SYBR green in vitro
Format: functional

SMILES	inhibition
CCc1ccc(-n2c(NC(=O)c3ccccc3)nc3ccc(S(=O)(=O)NC(C)C(C)C)cc32)cc1 (stereo not given)	-1.8%
COc1ccccc1CNc1ccnc(N2CC(Oc3ccc(F)cc3)C2)n1	0.57%
Cc1c(O)cccc1Nc1ccnc2ccc(C(F)(F)F)cc12	0.25%
O=C(Cc1c[nH]cn1)Nc1ccc(-c2cccc(-c3nc4cc(F)ccc4[nH]3)c2)cc1	4.07%
O=C(/C=C/c1ccc(Cl)c(Cl)c1)NCCCCCCN1CCCN(C(=O)Nc2ccc(F)c(F)c2)CC1	0.44%
Nc1ccc2[nH]cc(C3CCN(CC4CCC(NC(=O)/C=C/c5ccccc5Cl)CC4)CC3)c2n1 (stereo not given)	3.23%
O=C(NCc1ccc(F)cc1)Nc1ccc(-c2cccc(-c3nc4cc(F)ccc4[nH]3)c2)cc1	6.92%
O=C(NCCc1ccccc1F)c1ccc(N2CCN(c3ccncc3)CC2)cn1	9.09%
N#Cc1ccc2c(c1)CCN(CCC1CCC(NC(=O)/C=C/c3ccc(Cl)c(Cl)c3)CC1)CC2 (stereo not given)	13.1%
O=C(N[C@@H](CC1CCCCC1)C(=O)NCCN1CCCCC1)c1ccc(O)c(-c2ccc(Cl)c(Cl)c2)c1	1.44%
O=C(Nc1ccc(-c2ccccc2)cc1)Nc1ccc2c(c1)CCNCC2	0.46%
COc1cccc2c(NN=Cc3ccccc3F)ccnc12	7.62%
CCOC(=O)c1ccc(OCc2ccc(-c3ccccc3)cc2)cc1	-0.13%
O=C(Nc1ccccc1)N1CCC(CN2CCOC(c3ccccc3)(c3ccccc3)C2)CC1	4.78%
CC1CNC(c2cccc(NC(=O)Nc3cccc(C4=NC(C)CN4)c3)c2)=N1 (stereo not given)	8.33%
COc1cc(CS(C)(=O)=O)ccc1Nc1nccc(-c2c(-c3cccc(NC(=O)c4c(F)cccc4F)c3)nn3ccccc23)n1	20.7%
CCOC(=O)NCC(=O)Nc1cccc(-c2cccc(-c3nc4cccc(C)c4[nH]3)c2)c1	1.64%
Cc1ccc2c(OCCN3CCC(Cc4cc5c(cc4F)OCC(=O)N5)CC3)cc(F)cc2n1	4.63%
N#Cc1ccc(C(=O)Nc2ccc(Cl)c(N3CCN(CCc4ccccc4)CC3)c2)cc1	7.95%
COc1ccc2[nH]c(-c3ccccc3)cc(=NN=Cc3ccncc3)c2c1	3.17%

SMILES	inhibition
Cc1c(Cc2ccccc2Cl)cnc2nc(N)nc(N)c12	37.5%
CC(C)NCc1ccc(-c2ccc(-c3nc4cc(C(F)(F)F)ccc4[nH]3)s2)cc1	17.8%
CCCn1c(=N)c(C(=O)NCCc2ccccc2)cc2c(=O)n3cccc(C)c3nc21	7.01%
COc1ccc(-c2ccc3c(-c4cccc(S(C)(=O)=O)c4)cnc(N)c3c2)cc1	1%
CCOC(=O)c1cnc2c(OC)cc(OC)c(Cl)c2c1Nc1cccc(C)c1	8.66%
Cn1cc(C2CCN(CCCCNC(=O)c3ccc(C(=O)Nc4ccc(C#N)cc4)cc3)CC2)c2ccccc21	7.5%
CCOC(=O)c1ccc(NC(=O)Nc2ccc(-c3cccc(-c4nc5ccccc5[nH]4)c3)cc2)cc1	4.66%
CNCc1ccc(-c2ccc3ccnc(N)c3c2)cc1	5.56%
Cn1nccc1C(=O)NCCNCc1ccc(-c2ccc(-c3nc4cc(C(F)(F)F)ccc4[nH]3)cc2)cc1	0.59%
O=C(CC1SC(N2N=C(c3cccs3)CC2c2ccccc2)=NC1=O)Nc1ccccc1F (stereo not given)	11.5%
O=C(NCCCN(Cc1ccc(F)cc1)c1ccccn1)C(c1cc2ccccc2o1)N1CCN(C(c2ccccc2)c2ccccc2)CC1 (stereo not given)	3.69%
CO/C(=C\C=C\c1cc2cc(Cl)c(Cl)cc2[nH]1)C(=O)NCCCNC12CC3CC(CC(C3)C1)C2	1.55%
CS(=O)(=O)c1ccc(CNCc2cccc(-c3cccc(-c4nc5ccccc5[nH]4)c3)c2)cc1	0.28%
CCNc1cc(C(=O)N[C@@H](Cc2ccoc2)[C@H](O)CNC(C)CCCC(C)C)cc(N2CCCCS2(=O)=O)c1 (stereo not given in full)	0.7%
CS(=O)(=O)c1ccc(CCNCc2ccc(-c3cccc(-c4nc5ccccc5[nH]4)c3)cc2)cc1	0.65%
Cc1ccc(NC(=O)c2ccc(N3CCN(c4ccncc4)CC3)cc2)cc1F	74.7%
CCn1c(-c2nonc2N)nc2c(C#CC(C)(C)O)ncc(OCCNCCc3ccc(OC)cc3)c21	9.69%
Cc1cccc2nc(-c3ccc(-c4ccc(CNCCc5ccncc5)cc4)cc3)[nH]c12	21.1%
O=C(N1CCN(c2cccc(C(F)(F)F)c2)CC1)C(Cl)(Cl)Cl	5.03%
Cc1cccc(Nc2nc(N[C@@H]3CCCNC3)nc3cc[nH]c(=O)c23)c1	85.2%
